Measured values reported in PubChem BioAssay (Tox21).
Results filed as inconclusive are left out. The source made the active and inactive calls. The call rests on the fitted dose curve.

Experiment: qHTS assay to identify small molecule agonists of the endoplasmic reticulum stress response signaling pathway - cell viability counter screen (AID 1159517); further: nearly all actives have a fitted effect of over 50% in size
Details: ESRE-bla HeLa viability, CellTiter-Glo luminescence, 5 h; series mostly up to 61 µM
Text: U.S. Tox21 Program National Center for Advancing Translational Sciences [NCATS] NIH Chemical Genomics Center [NCGC] U.S. Environmental Protection Agency [EPA] National Institutes of Environmental Health Sciences [NIEHS] National Toxicology Program [NTP] U.S. Food and Drug Administration [FDA] Tox21 Assay Overview: Endoplasmic Reticulum (ER) plays an important role in cellular signaling, protein folding/maturation, stress response, lipid biosynthesis, calcium storage and release etc. Under stress conditions, proteins in ER misfold or unfold, and leading to the expression of ER stress responsive genes. ER stress has been associated with a variety of pathophysiological conditions such as cancer, inflammation, neurodegenerative diseases, diabetes, ischemic heart disease etc. To identify the compounds that induce ER stress response, an ER stress reporter cell line, CellSensor ESRE-bla HeLa (Life Technologies, Carlsbad, CA) containing a beta-lactamase reporter gene under control of the Endoplasmic reticulum Stress Response Element (ESRE) was used to screen Tox21 10K compound library. The cytotoxicity of the Tox21 compound library against the ESRE-bla HeLa cell line was tested in parallel by measuring cell viability using the CellTiter-Glo assay in the same wells.
Tox21 Assay Protocol Summary: ESRE-bla HeLa cells were dispensed at 1,500 cells/6 uL of assay medium per well into black wall/clear-bottom 1536-well plates using a Multidrop Combi (ThermoFisher Scientific, Waltham, MA) dispenser. After the assay plates were incubated at 37 C and 5% CO2 for an overnight, 23 nL of compounds dissolved in DMSO, positive controls or DMSO only was transferred to the assay plate by a Pintool station (Kalypsys, San Diego, CA). The assay plates were incubated at 37 C and 5% CO2 for 5 hr. One uL of LiveBLAzer B/G FRET substrate (Life Technologies) was added using a FRD (Flying Reagent Dispenser, Aurora Discovery, San Diego, CA) and the plates were incubated at room temperature for 2 hr. Fluorescence intensity (405 nm excitation, 460 nm and 530 nm emissions) was measured using an Envision plate reader (PerkinElmer, Shelton, CT). For cytotoxicity, 4 ul/well of CellTiter-Glo reagent was added into the assay plates using an FRD. After 30 min incubation at room temperature, the luminescence intensity was measured using a ViewLux plate reader (PerkinElmer).

SMILES	outcome
CCCCC(CC)COC(=O)C(C#N)=C(c1ccccc1)c1ccccc1 (stereo not given)	inactive
CC(c1cc2ccccc2s1)N(O)C(N)=O (stereo not given)	inactive
OCCOCCN1CCN(C2=Nc3ccccc3Sc3ccccc32)CC1	inactive
Fc1ccc(Br)cc1	inactive
O=C(O)c1ccc(C(=O)O)cc1	inactive
OCC(CO)(CBr)CBr	inactive
C[C@H]1C[C@@H]2[C@H]([C@@H](O)C[C@@]3(C)[C@H]2CC[C@]3(O)C(=O)CO)[C@@]2(C)C=CC(=O)C=C12	inactive
COc1ccc(Cl)cc1C(=O)NCCc1ccc(S(=O)(=O)NC(=O)NC2CCCCC2)cc1	inactive
c1ccc(OCCOc2ccccc2)cc1	inactive
CCCCCCCCCCCCOCCO	inactive
CC(C)c1ccc(S(=O)(=O)O)cc1	inactive
N[C@@H](Cc1cc(I)c(Oc2cc(I)c(O)c(I)c2)c(I)c1)C(=O)O	inactive
COc1ccc(Nc2ccccc2)c(C)c1	inactive
NNc1nncc2ccccc12	inactive
CC(=O)Nc1ccccc1	inactive
CCCCN(CCCC)CCCC	inactive
CCCCCCCCCCCCCCCO	inactive
CCCCCCCCCCCCc1ccccc1	inactive
FC(F)(F)c1ccc(Cl)c(Cl)c1	inactive
CCCC(C)=O	inactive

SMILES	outcome
CCCCC(CC)CO (stereo not given)	inactive
CCCCCC/C(C=O)=C\c1ccccc1	inactive
CC(C)(C)[C@@H](O)[C@@H](Cc1ccc(Cl)cc1)n1cncn1	inactive
CCCCCC(N)=O	inactive
CC(O)COCC(C)O (stereo not given)	inactive
c1ccc2scnc2c1	inactive
CCOC(=O)NNc1nncc2ccccc12	inactive
CCCCC(CC)COC(=O)CCCCC(=O)OCC(CC)CCCC (stereo not given)	inactive
CCCCCCCCCCCCS	inactive
O=C(O)CC(C(=O)O)C(CC(=O)O)C(=O)O (stereo not given)	inactive
C=C(C)C(=O)OCCOCCOCCOC(=O)C(=C)C	inactive
O=C1CCC(N2C(=O)c3ccccc3C2=O)C(=O)N1 (stereo not given)	inactive
OCCOCCOCCO	inactive
COc1ccc(NC(C)=O)cc1N	inactive
C[Si](O[Si](C)(C)C)O[Si](C)(C)C	inactive
COCCCOc1ccnc(CS(=O)c2nc3ccccc3[nH]2)c1C (stereo not given)	inactive
CN(C)CCC(c1ccccc1)c1ccccn1 (stereo not given)	inactive
C#C[C@]1(O)CC[C@H]2[C@@H]3CCC4=CC(=O)CC[C@@H]4[C@H]3CC[C@@]21C	inactive
CC(=O)c1ccccc1	inactive
Cc1cnc(C(=O)NCCc2ccc(S(=O)(=O)NC(=O)NC3CCCCC3)cc2)cn1	inactive
